Source: the supplement of paper PMC11732987, “Enantioselective OTUD7B fragment discovery through chemoproteomics screening and high-throughput optimisation” (Communications Chemistry, 2025)

Legend:
Assay in all cases: log2 ratio of Biotin-Ahx-Ub-VS probe labelling (fragment/DMSO); higher = less target engagement (more negative = stronger competition), active = hit call of the paper (q ≤ 0.05, log2 ratio ≤ -1)
Conditions in all cases: compound concentration: 200 uM; treatment time: 3 h
USP42 = biological target: T1, USP42 (UniProt Q9H9J4)
T1 sequence (whole entry): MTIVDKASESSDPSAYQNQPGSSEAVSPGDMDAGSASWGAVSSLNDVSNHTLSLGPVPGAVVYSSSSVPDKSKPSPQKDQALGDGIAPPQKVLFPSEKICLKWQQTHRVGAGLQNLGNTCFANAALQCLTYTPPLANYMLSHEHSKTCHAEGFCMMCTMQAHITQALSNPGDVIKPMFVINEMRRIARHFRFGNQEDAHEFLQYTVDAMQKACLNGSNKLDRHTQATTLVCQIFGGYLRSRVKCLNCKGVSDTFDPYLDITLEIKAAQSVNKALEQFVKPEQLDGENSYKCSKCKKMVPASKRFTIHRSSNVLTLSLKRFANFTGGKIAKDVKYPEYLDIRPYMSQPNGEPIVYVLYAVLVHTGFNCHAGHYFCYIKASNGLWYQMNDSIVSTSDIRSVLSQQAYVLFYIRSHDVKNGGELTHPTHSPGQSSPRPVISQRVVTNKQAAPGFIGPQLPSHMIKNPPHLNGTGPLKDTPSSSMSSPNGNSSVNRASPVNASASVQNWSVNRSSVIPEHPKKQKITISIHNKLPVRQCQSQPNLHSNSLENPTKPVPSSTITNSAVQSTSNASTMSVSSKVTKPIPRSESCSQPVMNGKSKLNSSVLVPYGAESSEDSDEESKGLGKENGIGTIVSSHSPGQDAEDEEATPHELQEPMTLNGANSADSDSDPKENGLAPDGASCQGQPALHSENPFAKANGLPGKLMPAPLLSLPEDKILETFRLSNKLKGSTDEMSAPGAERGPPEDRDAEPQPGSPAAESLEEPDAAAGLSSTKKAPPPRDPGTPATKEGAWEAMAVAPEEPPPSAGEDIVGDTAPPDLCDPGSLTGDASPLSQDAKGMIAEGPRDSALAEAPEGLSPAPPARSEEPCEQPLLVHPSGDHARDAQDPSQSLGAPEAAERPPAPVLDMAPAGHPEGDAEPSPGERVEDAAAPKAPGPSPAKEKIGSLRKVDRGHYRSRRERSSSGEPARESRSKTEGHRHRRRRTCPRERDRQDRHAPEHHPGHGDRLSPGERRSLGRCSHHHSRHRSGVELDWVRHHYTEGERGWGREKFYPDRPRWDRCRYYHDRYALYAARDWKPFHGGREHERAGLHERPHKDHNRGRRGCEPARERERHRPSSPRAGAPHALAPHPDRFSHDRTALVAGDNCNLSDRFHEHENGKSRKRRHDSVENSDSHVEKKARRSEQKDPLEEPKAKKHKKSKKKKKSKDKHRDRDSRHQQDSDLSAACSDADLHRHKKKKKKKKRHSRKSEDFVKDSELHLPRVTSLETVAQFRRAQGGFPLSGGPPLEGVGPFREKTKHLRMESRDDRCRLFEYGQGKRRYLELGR
How it was run: (§1)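 HEK293T lysate (495 µg per sample, in Tris/CHAPS/IGEPAL buffer with protease inhibitors) was treated in triplicate with fragment at 200 µM or with DMSO for 3 h. It was then treated with Biotin-Ahx-Ub-VS (0.5 µM final) for 1 h. Labelled DUBs were NeutrAvidin-enriched, digested with LysC and trypsin, and run by diaPASEF LC-MS/MS. Spectronaut label-free quantities were global-median-normalised. Values are average log2 ratios fragment/DMSO by unpaired t-test, using proteins with ≥2 unique peptides.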

USP46 = USP46 (UniProt P62068)
How it was run: as §1

USP47 = biological target: T2, USP47 (UniProt Q96K76)
T2 sequence (whole entry): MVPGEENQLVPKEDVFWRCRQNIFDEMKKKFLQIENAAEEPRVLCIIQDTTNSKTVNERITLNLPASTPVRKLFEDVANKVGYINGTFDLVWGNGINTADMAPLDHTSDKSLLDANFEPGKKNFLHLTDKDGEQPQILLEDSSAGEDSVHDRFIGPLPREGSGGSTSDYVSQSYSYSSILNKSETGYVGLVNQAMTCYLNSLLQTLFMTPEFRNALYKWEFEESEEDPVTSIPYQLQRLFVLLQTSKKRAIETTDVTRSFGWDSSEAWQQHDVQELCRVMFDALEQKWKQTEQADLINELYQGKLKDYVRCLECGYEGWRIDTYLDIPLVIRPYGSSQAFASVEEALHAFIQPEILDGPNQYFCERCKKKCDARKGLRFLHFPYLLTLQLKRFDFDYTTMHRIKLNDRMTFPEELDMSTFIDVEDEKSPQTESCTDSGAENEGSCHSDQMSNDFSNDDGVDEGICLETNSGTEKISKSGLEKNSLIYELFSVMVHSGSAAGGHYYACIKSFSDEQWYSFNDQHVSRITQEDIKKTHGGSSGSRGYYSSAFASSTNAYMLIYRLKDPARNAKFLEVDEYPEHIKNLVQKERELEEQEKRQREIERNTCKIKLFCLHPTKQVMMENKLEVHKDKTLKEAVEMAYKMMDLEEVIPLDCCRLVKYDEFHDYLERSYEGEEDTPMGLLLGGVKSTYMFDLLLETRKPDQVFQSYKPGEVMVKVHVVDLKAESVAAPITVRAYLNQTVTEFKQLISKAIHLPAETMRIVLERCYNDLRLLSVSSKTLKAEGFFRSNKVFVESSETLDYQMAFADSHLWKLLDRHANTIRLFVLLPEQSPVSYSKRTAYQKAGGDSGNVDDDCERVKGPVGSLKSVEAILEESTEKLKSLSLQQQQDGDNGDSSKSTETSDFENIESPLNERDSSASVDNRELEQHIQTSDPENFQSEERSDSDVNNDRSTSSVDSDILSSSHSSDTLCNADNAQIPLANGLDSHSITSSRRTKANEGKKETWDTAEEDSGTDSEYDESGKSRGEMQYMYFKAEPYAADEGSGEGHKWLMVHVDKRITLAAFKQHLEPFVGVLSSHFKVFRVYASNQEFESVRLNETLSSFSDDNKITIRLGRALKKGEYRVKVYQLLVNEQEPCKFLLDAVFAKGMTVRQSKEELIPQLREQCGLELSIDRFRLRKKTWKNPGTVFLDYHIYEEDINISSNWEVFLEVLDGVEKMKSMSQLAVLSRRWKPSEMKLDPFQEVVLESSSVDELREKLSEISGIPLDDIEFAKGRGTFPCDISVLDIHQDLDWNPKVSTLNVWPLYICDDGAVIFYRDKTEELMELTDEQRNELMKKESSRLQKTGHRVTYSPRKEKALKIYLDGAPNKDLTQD
How it was run: as §1

USP48 = biological target: T3, USP48 (UniProt Q86UV5)
T3 sequence (whole entry): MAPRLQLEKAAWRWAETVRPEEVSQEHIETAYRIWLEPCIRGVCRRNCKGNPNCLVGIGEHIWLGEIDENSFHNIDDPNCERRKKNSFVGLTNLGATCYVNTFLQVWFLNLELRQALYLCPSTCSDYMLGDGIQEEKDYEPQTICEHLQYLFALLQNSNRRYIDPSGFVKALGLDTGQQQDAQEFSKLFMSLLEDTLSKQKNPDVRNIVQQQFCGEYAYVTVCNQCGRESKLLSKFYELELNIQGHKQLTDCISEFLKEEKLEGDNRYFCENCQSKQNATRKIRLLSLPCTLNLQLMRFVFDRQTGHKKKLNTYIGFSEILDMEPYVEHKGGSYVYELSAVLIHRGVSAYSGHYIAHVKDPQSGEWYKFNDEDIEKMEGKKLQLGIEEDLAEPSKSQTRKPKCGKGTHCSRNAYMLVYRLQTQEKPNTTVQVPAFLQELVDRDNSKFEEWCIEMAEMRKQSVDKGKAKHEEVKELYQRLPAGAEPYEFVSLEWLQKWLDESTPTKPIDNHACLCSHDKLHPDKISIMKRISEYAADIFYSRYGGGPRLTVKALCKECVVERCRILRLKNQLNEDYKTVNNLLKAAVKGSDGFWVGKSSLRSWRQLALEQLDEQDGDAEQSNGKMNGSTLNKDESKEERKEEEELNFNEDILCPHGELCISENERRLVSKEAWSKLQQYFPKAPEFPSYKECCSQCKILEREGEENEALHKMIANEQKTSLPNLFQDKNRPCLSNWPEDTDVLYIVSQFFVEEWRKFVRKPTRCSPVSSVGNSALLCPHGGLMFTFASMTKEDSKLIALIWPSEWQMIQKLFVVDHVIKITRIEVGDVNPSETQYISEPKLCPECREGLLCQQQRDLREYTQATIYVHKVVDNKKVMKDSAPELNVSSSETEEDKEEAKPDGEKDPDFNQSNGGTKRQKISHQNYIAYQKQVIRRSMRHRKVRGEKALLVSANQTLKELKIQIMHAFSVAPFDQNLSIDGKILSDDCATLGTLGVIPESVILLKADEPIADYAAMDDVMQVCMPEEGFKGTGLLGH
How it was run: as §1

USP5 = biological target: T4, USP5 (UniProt P45974)
T4 sequence (whole entry): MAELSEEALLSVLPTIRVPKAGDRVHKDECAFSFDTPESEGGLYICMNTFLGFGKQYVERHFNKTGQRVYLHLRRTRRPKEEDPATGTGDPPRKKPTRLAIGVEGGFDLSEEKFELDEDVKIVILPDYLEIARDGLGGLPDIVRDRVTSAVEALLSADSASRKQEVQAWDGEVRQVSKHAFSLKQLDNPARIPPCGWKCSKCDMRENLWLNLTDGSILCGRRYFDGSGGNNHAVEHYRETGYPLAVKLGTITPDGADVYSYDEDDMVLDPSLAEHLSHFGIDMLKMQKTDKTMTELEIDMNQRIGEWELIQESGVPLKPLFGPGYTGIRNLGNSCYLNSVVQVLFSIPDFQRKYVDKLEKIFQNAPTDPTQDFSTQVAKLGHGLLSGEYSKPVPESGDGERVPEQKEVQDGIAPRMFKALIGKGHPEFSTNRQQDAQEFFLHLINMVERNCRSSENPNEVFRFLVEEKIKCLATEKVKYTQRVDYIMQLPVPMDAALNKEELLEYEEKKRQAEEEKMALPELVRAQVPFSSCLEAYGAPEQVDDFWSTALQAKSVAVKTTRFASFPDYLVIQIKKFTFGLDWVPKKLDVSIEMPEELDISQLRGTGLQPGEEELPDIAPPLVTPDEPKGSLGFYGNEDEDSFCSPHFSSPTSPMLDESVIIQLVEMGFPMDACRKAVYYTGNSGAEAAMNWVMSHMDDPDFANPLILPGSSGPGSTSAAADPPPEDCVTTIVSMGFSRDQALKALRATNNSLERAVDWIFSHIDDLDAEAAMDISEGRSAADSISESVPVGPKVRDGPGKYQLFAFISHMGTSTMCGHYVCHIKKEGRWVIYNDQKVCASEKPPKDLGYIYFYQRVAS
How it was run: as §1

USP54 = USP54 (UniProt Q70EL1)
How it was run: as §1

USP7 = USP7 (UniProt Q93009)
How it was run: as §1

USP8 = biological target: T5, USP8 (UniProt P40818)
T5 sequence (whole entry): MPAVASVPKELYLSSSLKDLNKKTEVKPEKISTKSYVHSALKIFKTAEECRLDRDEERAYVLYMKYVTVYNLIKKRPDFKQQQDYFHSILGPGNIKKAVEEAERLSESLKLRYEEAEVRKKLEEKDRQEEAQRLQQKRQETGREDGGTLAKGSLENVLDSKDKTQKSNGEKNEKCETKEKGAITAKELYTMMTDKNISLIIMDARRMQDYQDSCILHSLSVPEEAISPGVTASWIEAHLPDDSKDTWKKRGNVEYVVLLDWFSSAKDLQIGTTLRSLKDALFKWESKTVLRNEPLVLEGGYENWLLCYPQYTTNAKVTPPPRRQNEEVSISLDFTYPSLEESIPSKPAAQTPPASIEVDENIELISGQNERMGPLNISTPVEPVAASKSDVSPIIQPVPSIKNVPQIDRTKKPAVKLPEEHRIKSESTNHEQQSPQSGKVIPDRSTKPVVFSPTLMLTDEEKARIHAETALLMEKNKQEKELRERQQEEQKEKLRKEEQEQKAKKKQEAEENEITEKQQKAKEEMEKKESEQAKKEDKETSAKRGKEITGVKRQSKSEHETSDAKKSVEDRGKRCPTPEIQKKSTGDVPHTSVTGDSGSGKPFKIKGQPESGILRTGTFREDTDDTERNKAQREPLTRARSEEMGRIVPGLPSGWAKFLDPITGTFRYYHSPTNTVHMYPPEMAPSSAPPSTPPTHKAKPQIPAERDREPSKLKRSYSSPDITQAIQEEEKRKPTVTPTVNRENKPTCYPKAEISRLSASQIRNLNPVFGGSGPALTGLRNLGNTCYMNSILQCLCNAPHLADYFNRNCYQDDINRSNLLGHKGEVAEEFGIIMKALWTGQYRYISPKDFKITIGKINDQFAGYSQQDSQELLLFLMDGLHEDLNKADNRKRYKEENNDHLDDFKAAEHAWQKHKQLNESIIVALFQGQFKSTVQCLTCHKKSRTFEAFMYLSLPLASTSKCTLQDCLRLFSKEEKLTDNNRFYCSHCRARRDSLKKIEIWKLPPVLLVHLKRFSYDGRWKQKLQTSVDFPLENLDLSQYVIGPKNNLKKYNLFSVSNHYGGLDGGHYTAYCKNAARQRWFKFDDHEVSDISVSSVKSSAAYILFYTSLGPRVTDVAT
How it was run: as §1

USP9X = USP9X (UniProt Q93008)
How it was run: as §1

UniProt O00487 = biological target: UniProt O00487
How it was run: as §1

Measured: log2 ratio of Biotin-Ahx-Ub-VS probe labelling

Chain of UniProt O00487 (O00487 whole entry): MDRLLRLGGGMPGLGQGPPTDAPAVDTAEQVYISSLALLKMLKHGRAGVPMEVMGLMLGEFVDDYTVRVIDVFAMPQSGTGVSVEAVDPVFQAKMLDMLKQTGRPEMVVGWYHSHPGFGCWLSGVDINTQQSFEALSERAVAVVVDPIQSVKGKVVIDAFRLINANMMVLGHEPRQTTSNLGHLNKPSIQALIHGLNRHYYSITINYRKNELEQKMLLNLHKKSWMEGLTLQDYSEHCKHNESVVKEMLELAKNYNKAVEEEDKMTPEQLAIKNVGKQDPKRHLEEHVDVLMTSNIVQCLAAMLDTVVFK
Chain of USP46 (P62068 whole entry): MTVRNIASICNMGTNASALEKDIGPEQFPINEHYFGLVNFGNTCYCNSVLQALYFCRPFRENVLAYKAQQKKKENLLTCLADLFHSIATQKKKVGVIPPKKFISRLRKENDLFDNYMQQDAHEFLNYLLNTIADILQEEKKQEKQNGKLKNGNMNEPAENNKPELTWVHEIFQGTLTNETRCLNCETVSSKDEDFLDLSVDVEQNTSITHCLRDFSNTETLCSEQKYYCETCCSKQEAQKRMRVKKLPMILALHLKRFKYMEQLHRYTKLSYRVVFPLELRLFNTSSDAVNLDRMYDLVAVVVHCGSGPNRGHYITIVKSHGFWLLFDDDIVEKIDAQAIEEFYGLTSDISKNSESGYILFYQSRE
Chain of USP7 (Q93009 whole entry, looked up): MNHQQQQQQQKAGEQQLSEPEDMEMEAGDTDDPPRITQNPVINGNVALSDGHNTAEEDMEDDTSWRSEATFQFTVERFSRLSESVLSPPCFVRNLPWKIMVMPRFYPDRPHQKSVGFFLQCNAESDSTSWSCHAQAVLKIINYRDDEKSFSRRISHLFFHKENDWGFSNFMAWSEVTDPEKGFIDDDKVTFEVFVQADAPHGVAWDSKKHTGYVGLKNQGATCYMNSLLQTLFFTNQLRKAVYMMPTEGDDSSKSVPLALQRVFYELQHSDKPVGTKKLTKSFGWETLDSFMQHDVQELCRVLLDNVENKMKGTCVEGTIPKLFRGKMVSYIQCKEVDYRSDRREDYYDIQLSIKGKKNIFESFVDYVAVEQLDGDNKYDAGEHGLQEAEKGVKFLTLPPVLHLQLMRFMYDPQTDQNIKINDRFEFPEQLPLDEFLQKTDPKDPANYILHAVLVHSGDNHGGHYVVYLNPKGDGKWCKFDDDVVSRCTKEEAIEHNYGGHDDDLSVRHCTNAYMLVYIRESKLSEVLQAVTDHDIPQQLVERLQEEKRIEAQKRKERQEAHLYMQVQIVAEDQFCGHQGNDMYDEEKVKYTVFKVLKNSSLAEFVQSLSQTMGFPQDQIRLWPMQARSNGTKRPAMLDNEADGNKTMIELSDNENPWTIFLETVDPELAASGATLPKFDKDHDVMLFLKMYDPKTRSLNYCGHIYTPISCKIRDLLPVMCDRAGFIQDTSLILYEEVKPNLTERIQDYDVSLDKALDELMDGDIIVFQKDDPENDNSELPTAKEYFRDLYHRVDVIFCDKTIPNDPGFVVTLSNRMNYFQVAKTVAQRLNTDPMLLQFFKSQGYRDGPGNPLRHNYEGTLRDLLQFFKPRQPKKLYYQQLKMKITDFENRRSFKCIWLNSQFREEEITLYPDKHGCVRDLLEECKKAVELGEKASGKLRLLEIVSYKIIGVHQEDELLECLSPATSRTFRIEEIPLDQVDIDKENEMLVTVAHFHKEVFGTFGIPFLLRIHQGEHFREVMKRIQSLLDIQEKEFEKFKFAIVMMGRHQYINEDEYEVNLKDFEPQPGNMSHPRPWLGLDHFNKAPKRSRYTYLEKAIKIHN
Chain of USP9X (Q93008 whole entry): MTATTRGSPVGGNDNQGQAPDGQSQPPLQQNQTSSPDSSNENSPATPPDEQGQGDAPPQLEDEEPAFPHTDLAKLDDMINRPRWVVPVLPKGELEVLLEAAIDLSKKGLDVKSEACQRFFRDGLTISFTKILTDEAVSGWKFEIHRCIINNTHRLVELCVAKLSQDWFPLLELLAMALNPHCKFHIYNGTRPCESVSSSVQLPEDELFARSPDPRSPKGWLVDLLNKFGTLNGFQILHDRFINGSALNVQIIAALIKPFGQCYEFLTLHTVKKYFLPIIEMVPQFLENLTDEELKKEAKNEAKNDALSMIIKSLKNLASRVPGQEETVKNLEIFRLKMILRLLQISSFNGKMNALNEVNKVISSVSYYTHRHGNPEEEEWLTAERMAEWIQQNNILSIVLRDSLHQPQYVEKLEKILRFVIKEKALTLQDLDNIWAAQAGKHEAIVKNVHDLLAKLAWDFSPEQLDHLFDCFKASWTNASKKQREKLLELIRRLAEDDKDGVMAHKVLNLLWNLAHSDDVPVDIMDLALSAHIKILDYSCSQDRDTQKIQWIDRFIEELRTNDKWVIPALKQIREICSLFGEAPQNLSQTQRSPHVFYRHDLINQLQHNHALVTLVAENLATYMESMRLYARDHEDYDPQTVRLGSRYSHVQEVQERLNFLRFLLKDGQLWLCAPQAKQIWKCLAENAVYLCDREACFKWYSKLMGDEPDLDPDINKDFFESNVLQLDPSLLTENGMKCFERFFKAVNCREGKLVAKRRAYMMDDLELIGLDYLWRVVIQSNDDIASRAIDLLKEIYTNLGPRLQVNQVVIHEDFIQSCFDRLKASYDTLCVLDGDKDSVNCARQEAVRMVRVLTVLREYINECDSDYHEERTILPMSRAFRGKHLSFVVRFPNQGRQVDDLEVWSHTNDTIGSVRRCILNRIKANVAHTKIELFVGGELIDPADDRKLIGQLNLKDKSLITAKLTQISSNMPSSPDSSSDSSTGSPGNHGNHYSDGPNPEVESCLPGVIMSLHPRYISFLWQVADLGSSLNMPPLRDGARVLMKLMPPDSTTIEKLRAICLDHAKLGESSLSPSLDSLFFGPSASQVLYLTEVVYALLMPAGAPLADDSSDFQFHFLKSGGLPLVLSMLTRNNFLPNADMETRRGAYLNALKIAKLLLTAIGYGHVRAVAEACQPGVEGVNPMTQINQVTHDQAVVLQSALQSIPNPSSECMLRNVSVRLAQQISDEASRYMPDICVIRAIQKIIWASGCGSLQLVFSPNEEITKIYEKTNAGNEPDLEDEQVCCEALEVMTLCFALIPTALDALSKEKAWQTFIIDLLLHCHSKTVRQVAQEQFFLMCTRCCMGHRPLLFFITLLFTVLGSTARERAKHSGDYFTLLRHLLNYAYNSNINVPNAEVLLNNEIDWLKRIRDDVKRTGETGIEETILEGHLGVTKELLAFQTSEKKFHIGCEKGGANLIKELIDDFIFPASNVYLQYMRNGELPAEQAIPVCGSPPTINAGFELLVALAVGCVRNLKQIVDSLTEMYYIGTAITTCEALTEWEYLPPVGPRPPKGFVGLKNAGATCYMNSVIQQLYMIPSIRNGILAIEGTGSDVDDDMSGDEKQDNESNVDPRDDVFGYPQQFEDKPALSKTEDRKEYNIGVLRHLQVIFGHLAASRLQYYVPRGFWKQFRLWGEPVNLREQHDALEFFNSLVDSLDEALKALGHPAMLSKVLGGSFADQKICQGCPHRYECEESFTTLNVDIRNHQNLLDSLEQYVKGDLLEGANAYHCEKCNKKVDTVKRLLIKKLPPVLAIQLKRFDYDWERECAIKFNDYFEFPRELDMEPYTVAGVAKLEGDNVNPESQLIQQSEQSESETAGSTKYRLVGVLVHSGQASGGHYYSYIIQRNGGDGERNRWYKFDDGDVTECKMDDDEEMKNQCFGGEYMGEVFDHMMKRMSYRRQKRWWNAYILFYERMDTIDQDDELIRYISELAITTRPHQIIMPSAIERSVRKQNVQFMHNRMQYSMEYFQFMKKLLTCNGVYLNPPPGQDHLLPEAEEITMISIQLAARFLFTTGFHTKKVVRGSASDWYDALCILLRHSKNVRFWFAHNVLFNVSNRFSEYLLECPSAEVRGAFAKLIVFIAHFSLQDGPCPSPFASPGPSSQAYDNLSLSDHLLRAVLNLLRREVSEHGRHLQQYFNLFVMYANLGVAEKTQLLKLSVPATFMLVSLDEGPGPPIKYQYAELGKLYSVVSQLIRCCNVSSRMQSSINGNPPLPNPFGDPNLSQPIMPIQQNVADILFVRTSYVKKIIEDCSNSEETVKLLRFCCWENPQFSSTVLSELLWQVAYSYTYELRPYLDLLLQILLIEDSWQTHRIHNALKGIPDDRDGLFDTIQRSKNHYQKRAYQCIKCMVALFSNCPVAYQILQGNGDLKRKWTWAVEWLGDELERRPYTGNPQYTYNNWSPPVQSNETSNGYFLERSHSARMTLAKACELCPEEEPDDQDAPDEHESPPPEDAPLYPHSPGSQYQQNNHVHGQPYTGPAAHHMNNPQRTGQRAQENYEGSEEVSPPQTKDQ

O=C(CCl)NCCC1=CCCCC1
inactive: USP42 0.91 | USP46 -0.0411 | USP47 -0.145 | USP48 0.0648 | USP5 0.0523 | USP54 0.116 | USP7 -0.402 | USP8 0.244 | USP9X -0.0639 | UniProt O00487 -0.0958
